Screening results: PubChem BioAssay, National Center for Advancing Translational Sciences (NCATS)
S2 tox: Viability Counterscreen for Primary qHTS for Inhibitors of ATXN expression; S2 cells (HEK-293 line with an ATXN2-luciferase reporter) viability, CellTiter-Fluor protease fluorescence, 24 h; Potency, µM (doses to about 56.7 µM), most hits filed as cytotoxic; 400,000 compounds, 0.49% hits; also: nearly all actives have a fitted effect of over 40% in size
DT40 TDP1 CPT: qHTS for Inhibitors of human tyrosyl-DNA phosphodiesterase 1 (TDP1): qHTS in cells in presence of CPT. chicken DT40 Tdp1-/-;hTDP1 cells + 20 nM CPT, ATP luminescence, 48 h. Potency, µM (doses to about 46.2 µM), hits mostly inhibitors. 420,000 compounds, 12% hits; also: nearly all actives have a fitted effect of over 55% in size
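Chicken DT40 Tdp1-/- cells complemented with human TDP1, 400 cells/well, exposed to compounds plus 20 nM camptothecin for at least 48 h at 37 C; viability read as ATP content by CellTiter-Glo luminescence.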
TDP1 cell noCPT: qHTS for Inhibitors of human tyrosyl-DNA phosphodiesterase 1 (TDP1): qHTS in cells in absence of CPT; DT40 Tdp1-/- hTDP1 cells, no CPT, ATP luminescence, 48 h; Potency, µM (titrated, usually from 46.2 µM), hits mostly inhibitors; 420,000 compounds, 15% hits; also: nearly all actives have a fitted effect of over 55% in size
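Seeded 400 DT40-hTDP1 cells/well (vehicle DMSO, no 20 nM CPT); pinned compounds; ≥48 hr at 37 °C; CellTiter-Glo luminescence as viability measure.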
ATXN2 expr inh: Primary qHTS for Inhibitors of ATXN expression | HEK-293 ATXN2-luciferase reporter, luminescence, 24 h | Potency, µM (highest dose often 57 µM), most hits filed as inhibitors | 360,000 compounds, 0.72% hits; also: nearly all actives have a fitted effect of over 55% in size
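qHTS (up to 57 uM final) was run with 24 h compound exposure of reporter cells at 37 °C. Each well was multiplexed: SteadyGlo luminescence measured ATXN2-luciferase expression after a fluorogenic Gly-Phe-AFC viability readout (25 uM final).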
HepG2 viability: qHTS for Inhibitors of TGF-b: Cytotox Counterscreen; AID 588856, 2011; Potency, µM (highest dose often 46.1 µM), usual class: cytotoxic; HepG2 CAGA-GFP viability, ATP luminescence, 18 h; 410,000 compounds, 0.76% hits
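HepG2 CAGA-GFP cells (1000/well, DMEM with 1% FBS) received compound, then TGF-beta at 500 pg/mL final, and were incubated 18 hours at 37 degrees C. Viability was read by CellTiter-Glo luminescence. Media-only wells were set as complete cell-killing and DMSO as no toxicity.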
TGFb inhibitor: qHTS for Inhibitors of TGF-b; 410,000 compounds, 1.2% hits; HepG2 CAGA-GFP TGF-b/SMAD3 reporter, GFP fluorescence, 18 h; TGF-beta stimulated, 500 pg/mL final; Potency, µM (titrated, usually from 46.1 µM), most hits filed as inhibitors; also: nearly all actives have a fitted effect of over 65% in size
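HEPG2 CAGA-GFP, 1000 cells/well; 2 h settle, 37 C; cpd via pin tool; TGF-b 500 pg/mL final; 18 h, 37 C; GFP imaging ex488/em500-530; %Activity normalised to -TGF-b and +DMSO controls; CRC fit, curve class.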
Each line names hits and unclear results; the compound was inactive in the other large screens. Compounds with a hit are over-represented: about 17% of the library has one in this group of screens. Calls follow the shape of the dose curve; as a rule, active = well fitted curve in the direction sought with a large enough effect; inconclusive = small, poorly fitted or top-dose-only effect, or another doubt; inactive = no such curve, though single readings can be large; an effect the other way counts as inactive or inconclusive.

COC(=O)c1ccc(C(=O)OC)c(NC(=O)CSCc2ccccc2Br)c1	DT40 TDP1 CPT inconclusive, TDP1 cell noCPT inconclusive
Cc1ccc(NC(=O)N2CCN(C)c3ncccc32)cc1C	none
COc1ccc(/C=C/C(=O)N2CCN(c3ccccn3)CC2)c(OC)c1OC	DT40 TDP1 CPT inconclusive, TDP1 cell noCPT inconclusive (no result: ATXN2 expr inh)
COC(=O)c1oc2ccc(OC)cc2c1N	none
CC(=O)c1ccc(C(=O)N(Cc2cccnc2)c2nc3c(C)c(C)ccc3s2)cc1	DT40 TDP1 CPT 23µM, TDP1 cell noCPT 16µM, TGFb inhibitor inconclusive (no result: S2 tox, ATXN2 expr inh)
CN(C)c1cc[n+](CC(=O)c2ccc(OC(F)F)cc2)cc1	DT40 TDP1 CPT 18.4µM, TDP1 cell noCPT 8.2µM
COc1ccccc1N1CCN(c2ccc3c(c2)S(=O)(=O)c2cccc(C(=O)NCC4CC4)c2C3=O)CC1	S2 tox inconclusive, DT40 TDP1 CPT 18µM, TDP1 cell noCPT 7.3µM
Cc1cccc(Cn2c(=O)n(-c3ccccc3C)c(=O)c3c2c2cc(C)ccc2n3C)c1	DT40 TDP1 CPT 23µM, TDP1 cell noCPT 21µM
COc1cccc(/C=C2/Sc3ccc(C(=O)NCCN4CCCC4)cc3NC2=O)c1	S2 tox inconclusive, DT40 TDP1 CPT 16µM, TDP1 cell noCPT inconclusive, HepG2 viability 14µM, TGFb inhibitor inconclusive (no result: ATXN2 expr inh)
CC(C)(C)c1ccc(C(=O)N2CCC(C(=O)NCCC3=CCCCC3)CC2)cc1	S2 tox inconclusive, DT40 TDP1 CPT inconclusive, TDP1 cell noCPT 18µM
COc1ccc(NC(=O)N(C)C[C@H]2OCc3cn(nn3)CCCC(=O)N([C@@H](C)CO)C[C@@H]2C)cc1	S2 tox inconclusive
COc1cccc(OC)c1C(=O)NCCSC1CCCCC1	DT40 TDP1 CPT 13µM, TDP1 cell noCPT 18.4µM
CCC(=O)N1CCc2cc(Br)cc(S(=O)(=O)N3CCCC(C(=O)Nc4cccc(Cl)c4C)C3)c21 (stereo not given)	DT40 TDP1 CPT 14.6µM, TDP1 cell noCPT 11.6µM
CN(C(=O)c1cccc(NC(=O)Cc2ccc(NC(=O)C3CCN(C(=O)C4CCC4)CC3)cc2)c1)C1CCCCC1	DT40 TDP1 CPT inconclusive, TDP1 cell noCPT inconclusive
COc1ccc(-n2c(C)cc(C(=O)COC(=O)c3ccc(O)cc3O)c2C)cc1	DT40 TDP1 CPT 8.2µM, TDP1 cell noCPT 5.2µM, ATXN2 expr inh inconclusive, TGFb inhibitor inconclusive
CCOc1ccc(C(=O)N2CCN(c3ncccn3)CC2)cc1	none (no result: ATXN2 expr inh)
CCOc1ccc(S(=O)(=O)N2CCCCC2)cc1NC(=O)CN1C(=O)NC(C)(c2ccc(C)cc2)C1=O (stereo not given)	DT40 TDP1 CPT 23.1µM, TDP1 cell noCPT 16.4µM
COc1ccc(-c2csc(NC(=O)C3CSC4(C)CCC(=O)N34)n2)c(OC)c1 (stereo not given)	DT40 TDP1 CPT inconclusive, TDP1 cell noCPT 23µM
Cc1ccc(-c2csc(N/N=C/C=C/c3ccccc3)n2)cc1	DT40 TDP1 CPT inconclusive, TDP1 cell noCPT inconclusive
CCn1c(CC(=O)Nc2ccccc2OC)nnc1SCC(=O)Nc1ccccc1F	none
CCOc1cccc(NC(=O)C2CC(=O)N(C)C(=Nc3cccc(F)c3)S2)c1 (stereo not given)	DT40 TDP1 CPT inconclusive, TDP1 cell noCPT 18µM, TGFb inhibitor inconclusive
COc1ccccc1NC(=O)C1CCN(C(=O)NCc2ccccc2)CC1	TDP1 cell noCPT inconclusive
COc1ccccc1N1C(=O)S/C(=C\c2cc(C)n(C)c2C)C1=O	S2 tox inconclusive, DT40 TDP1 CPT inconclusive, TDP1 cell noCPT inconclusive
CCCNC(=O)CCC(=O)N1Cc2cccc(OC)c2Oc2ncccc21	none
COc1ccc(COCC(O)CN2CCC(C(N)=O)CC2)cc1OC (stereo not given)	none
Cc1ccc(C(C)(C)C)cc1S(=O)(=O)Nc1ncnc2sccc12	none
CC(NC(=O)c1cc2cc(F)ccc2[nH]1)c1ccccc1 (stereo not given)	DT40 TDP1 CPT 18.4µM, TDP1 cell noCPT inconclusive
CCN(CC)/[N+]([O-])=N/Oc1cc(O/N=[N+](\[O-])N(C)C)c([N+](=O)[O-])cc1[N+](=O)[O-]	HepG2 viability 10µM, TGFb inhibitor 6.3µM (no result: S2 tox, DT40 TDP1 CPT, TDP1 cell noCPT, ATXN2 expr inh)
CCOC(=O)C1=C(COC(=O)/C=C/c2ccc(OC)c(OC)c2)NC(=O)NC1C (stereo not given)	TDP1 cell noCPT inconclusive
O=C(O)CCCNC(=O)CCCNC(=O)C(c1ccccc1)c1ccccc1	none
CC(C)(C)c1ccc(-c2nc(NC(=O)CSc3ncnc4sc5c(c34)CCCC5)ns2)cc1	DT40 TDP1 CPT inconclusive, TDP1 cell noCPT 4.1µM (no result: S2 tox, ATXN2 expr inh)
Cc1ccc(NC(=O)/C(C#N)=C/c2ccc(-c3ccc(Cl)c(C(=O)O)c3)o2)cc1C	none
Cc1ccc(Cn2c(CCNc3nc(-c4ccc(Cl)c([N+](=O)[O-])c4)cs3)nc3cc(C(=O)NCCCO)ccc32)cc1	S2 tox inconclusive, DT40 TDP1 CPT 10.3µM, TDP1 cell noCPT 13µM, ATXN2 expr inh inconclusive, TGFb inhibitor inconclusive
O=C1NC(=O)[C@H]2[C@@H]1[C@@H]1C=C[C@H]2C1	none (no result: S2 tox, ATXN2 expr inh, HepG2 viability, TGFb inhibitor)
COC(=O)C1=C(C)N(Cc2ccccc2)C(=NCCc2c[nH]c3ccccc23)N[C@H]1c1cccc(C(F)(F)F)c1	DT40 TDP1 CPT inconclusive, TDP1 cell noCPT 16µM, ATXN2 expr inh inconclusive, TGFb inhibitor inconclusive (no result: S2 tox)
CS(=O)(=O)/C(C#N)=C/c1cccn1S(=O)(=O)c1ccccc1	none
COCCNc1nc(NCc2cccc(OC)c2)c2sc(-c3ccccc3)cc2n1	S2 tox inconclusive, DT40 TDP1 CPT 18µM, TDP1 cell noCPT 13µM, HepG2 viability 11µM, TGFb inhibitor inconclusive
C[C@H]1CN([C@@H](C)CO)C(=O)CCCn2nncc2CO[C@H]1CN(C)S(=O)(=O)c1ccc(Oc2ccccc2)nc1	DT40 TDP1 CPT 10.3µM, TDP1 cell noCPT 8.2µM
C=C[C@H](CC(C)C)N(Cc1ccccc1)S(=O)(=O)N(Cc1ccc(OC)cc1)[C@H](C=C)CC(C)C	DT40 TDP1 CPT inconclusive, TDP1 cell noCPT 13µM
O=C1CCCCc2sc(Br)c([N+](=O)[O-])c2N1	DT40 TDP1 CPT 11.6µM, TDP1 cell noCPT 11.6µM
CCCCN(CCO)c1ncnc2sc(-c3ccccc3)cc12	DT40 TDP1 CPT inconclusive, TDP1 cell noCPT 16µM, ATXN2 expr inh inconclusive, TGFb inhibitor inconclusive
C/C=C/c1ccc2c(c1)O[C@H](CN(C)CC1CCOCC1)[C@@H](C)CN([C@H](C)CO)S2(=O)=O	DT40 TDP1 CPT 23µM, TDP1 cell noCPT 18µM
Cc1cc2ncn(-c3ncnc4sc5c(c34)CCC(C)C5)c2cc1C (stereo not given)	DT40 TDP1 CPT inconclusive, TDP1 cell noCPT inconclusive
